Compound activity as filed in PubChem BioAssay.
ATXN2 expr inh: inhibitors of ATXN2 expression | HEK-293 ATXN2-luciferase reporter, luminescence, 24 h | Potency, µM (doses to about 57 µM), without a hit: at the top dose activity change, negative = inhibition, actives largely listed as inhibitors | 360,000 tested, 0.72% active | AID 1745845; note: potency is the fitted concentration of half-maximal effect; % is set by controls: 0 for no effect and ±100 for the full control effect; nearly all actives have a fitted effect of over 55% in size
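qHTS (up to 57 uM final) was run with 24 h compound exposure of reporter cells at 37 °C. Each well was multiplexed: SteadyGlo luminescence measured ATXN2-luciferase expression after a fluorogenic Gly-Phe-AFC viability readout (25 uM final).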
HepG2 viability: kills HepG2 cells in TGF-b inhibitor counter-screen. 410,000 tested, 0.76% active. HepG2 CAGA-GFP viability, ATP luminescence, 18 h. AID 588856. Potency, µM (series often up to 46.1 µM), for the others: top-dose activity change, negative = cytotoxicity, actives largely listed as cytotoxic; note: potency is the fitted concentration of half-maximal effect
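HepG2 CAGA-GFP cells (1000/well, DMEM with 1% FBS) received compound, then TGF-beta at 500 pg/mL final, and were incubated 18 hours at 37 degrees C. Viability was read by CellTiter-Glo luminescence. Media-only wells were set as complete cell-killing and DMSO as no toxicity.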
TGFb inhibitor: inhibitors of TGF-b signaling | HepG2 CAGA-GFP TGF-b/SMAD3 reporter, GFP fluorescence, 18 h; TGF-beta stimulated, 500 pg/mL final | Potency, µM (top dose mostly 46.1 µM), without a hit: at the top dose activity, negative = inhibition, most hits filed as inhibitors | 410,000 tested, 1.2% active | AID 588855; note: potency is the fitted concentration of half-maximal effect; % is set by controls: 0 for no effect and ±100 for the full control effect; nearly all actives have a fitted effect of over 65% in size
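Per well, imaged GFP fluorescence of HEPG2 CAGA-GFP cells gives the signal; cells get compound, then TGF-beta (500 pg/mL final), 18 h at 37 degrees C; %Activity versus -TGF-beta and +DMSO controls.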
S2 tox: reduces viability in counter-screen for ATXN expression inhibitors; S2 cells (HEK-293 line with an ATXN2-luciferase reporter) viability, CellTiter-Fluor protease fluorescence, 24 h; Potency, µM (series often up to 56.7 µM), hits mostly cytotoxic; 400,000 tested, 0.49% active; note: potency is the fitted concentration of half-maximal effect; nearly all actives have a fitted effect of over 40% in size
LDHA inh: inhibitors of human lactate dehydrogenase A | P00338 | purified LDHA, NADH/diaphorase-resazurin fluorescence; active compounds read low | activity change, % (values are at about 110 or 230 µM) | 480,000 tested, 0.15% active | AID 1347041; in the data active = activity change below about -30%; inconclusive = mostly about -25% to -30%;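 note: plate controls were DMSO wells for no effect and wells without enzyme for full effect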
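Human LDH5 (2 nM) was incubated with 0.06 mM NADH and 0.2 mM pyruvate for 5 min at room temperature in Tris pH 7.4. Remaining NADH was coupled through diaphorase/resazurin, and resorufin fluorescence was read at 0 and 20 min.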
mIDH1 inhibitor: human IDH1 R132H inhibition; Potency, µM (series often up to 76.6 µM), for the others: top-dose activity change, negative = inhibition, most hits filed as inhibitors; IDH1-R132H enzyme, NADPH consumption, diaphorase/resazurin fluorescence; O75874; 390,000 tested, 0.093% active; note: potency is the fitted concentration of half-maximal effect; % is set by controls: 0 for no effect and ±100 for the full control effect; nearly all actives have a fitted effect of over 65% in size
Target sequence (O75874 whole entry R132H, stated change not applied): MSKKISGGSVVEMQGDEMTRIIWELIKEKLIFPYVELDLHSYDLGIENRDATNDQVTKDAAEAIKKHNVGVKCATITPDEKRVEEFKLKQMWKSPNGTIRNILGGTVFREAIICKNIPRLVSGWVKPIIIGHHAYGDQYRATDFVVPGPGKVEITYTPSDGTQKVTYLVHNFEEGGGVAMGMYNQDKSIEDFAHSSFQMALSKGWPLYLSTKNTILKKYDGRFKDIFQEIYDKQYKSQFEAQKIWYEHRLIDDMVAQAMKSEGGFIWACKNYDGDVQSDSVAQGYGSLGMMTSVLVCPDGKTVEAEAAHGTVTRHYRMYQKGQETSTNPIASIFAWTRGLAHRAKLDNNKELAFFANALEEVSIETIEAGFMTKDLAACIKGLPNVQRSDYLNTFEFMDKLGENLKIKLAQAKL
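IDH1-R132H (0.5 ug/mL dispensed) in pH 7.5 Tris buffer was preincubated 30 min with compound, then given a substrate mix of 0.016 mM NADPH and 2 mM alpha-KG for 80 min at room temperature; remaining NADPH was read by diaphorase/resazurin fluorescence.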
The depositor's hits bear a star; ! = not active in a repeat. Shown are actives, neighbours in structure and some others; about 2.2% of the full set was active somewhere. Unless noted, calls come from the whole dose curve; as a rule, active = well fitted curve in the direction sought with a large enough effect; inconclusive = small, poorly fitted or top-dose-only effect, or another doubt; inactive = no such curve, though single readings can be large; an effect the other way counts as inactive or inconclusive.

Results for CCOC1=C2CN(S(=O)(=O)c3ccc(C)cc3)[C@@H](c3cccc4ccccc34)C[C@H]2[C@H]2C(=O)N(c3ccccc3)C(=O)[C@H]2C1 ?
ATXN2 expr inh: 10%; HepG2 viability: 2%; TGFb inhibitor: -2%; S2 tox: inactive; LDHA inh: -5

How did CCN(c1ccccc1)S(=O)(=O)c1ccc(OC)c(NC(=O)CN(C)C)c1 do in these assays?
HepG2 viability: -21%; TGFb inhibitor: -10%; S2 tox: inactive; LDHA inh: -32*; mIDH1 inhibitor: 5%

Results for CN(C)C1=NC[C@H](Cc2ccccc2)N1CC1CCCC1 ?
ATXN2 expr inh: -21%; HepG2 viability: -5%; TGFb inhibitor: 5%; S2 tox: inactive; LDHA inh: -4; mIDH1 inhibitor: 2%

Results for COC(=O)C1(C)Cc2ccc(Cl)cc2C(=O)O1 (configuration not stated) ?
LDHA inh: 9

How did CC1(Cc2ccccc2OC(F)(F)F)C(=O)Nc2ccc(S(=O)(=O)NC3CCCCC3)cc21 (configuration not stated) do in these assays?
ATXN2 expr inh: inconclusive; HepG2 viability: -81%; TGFb inhibitor: 13µM*; S2 tox: inconclusive; LDHA inh: 0

Results for CN1OC[C@@H]2CN(S(=O)(=O)c3cccc(C(F)(F)F)c3)[C@H](c3ccc(-c4cccnc4)cc3)C[C@@H]21 ?
ATXN2 expr inh: -17%; HepG2 viability: -24%; TGFb inhibitor: -3%; S2 tox: inactive; LDHA inh: -16; mIDH1 inhibitor: -5%

Results for Cc1cccc(N(C(=O)Cn2nnc3ccccc32)C(C(=O)NC(C)(C)C)c2ccsc2)c1C (configuration not stated) ?
ATXN2 expr inh: 8%; HepG2 viability: -8%; TGFb inhibitor: -14%; S2 tox: inactive; LDHA inh: -20; mIDH1 inhibitor: -9%

What do the screens show for `COc1ccc(-c2cc3nc(C)cc(N)n3n2)cc1`?
ATXN2 expr inh: -28%; HepG2 viability: 10µM*; TGFb inhibitor: 7%; S2 tox: inconclusive; LDHA inh: 3; mIDH1 inhibitor: 8%

How did Cc1oc(-c2ccc(Cl)cc2)nc1CN1CCCC(C(=O)NCCc2ccccc2)C1 (configuration not stated) do in these assays?
ATXN2 expr inh: -2%; HepG2 viability: -21%; TGFb inhibitor: 7.1µM*; S2 tox: inconclusive; LDHA inh: 2; mIDH1 inhibitor: 0%

What do the screens show for `O=C(O)c1cc(Br)ccc1NS(=O)(=O)c1cccc2nsnc12`?
ATXN2 expr inh: -11%; HepG2 viability: 25%; TGFb inhibitor: -18%; S2 tox: inconclusive; LDHA inh: -47*; mIDH1 inhibitor: 1%

What do the screens show for `CC(C)[C@H](NC(=O)Cc1ccccc1)C(=O)OCc1cc(=O)n2c(n1)sc1ccccc12`?
ATXN2 expr inh: 6%; HepG2 viability: -25%; TGFb inhibitor: 16µM*; S2 tox: inactive; LDHA inh: -2; mIDH1 inhibitor: 1%

Results for COc1cc(N2CCC(N3CCN(C)CC3)CC2)ccc1Nc1ncnc(Nc2ccccc2S(=O)(=O)C(C)C)n1 ?
ATXN2 expr inh: 27µM*

Results for C=CCn1cc(CN2CCC(C(=O)Nc3cccc(-c4cccc(F)c4)c3)CC2)c(C)n1 ?
ATXN2 expr inh: inconclusive; HepG2 viability: 8.9µM*; TGFb inhibitor: inconclusive; S2 tox: inactive; LDHA inh: 0; mIDH1 inhibitor: -2%

What do the screens show for `CC(=O)Nc1ccc(SCC(=O)Nc2ccc3c(c2)OCCO3)cc1`?
ATXN2 expr inh: 2%; HepG2 viability: 3.5µM*; TGFb inhibitor: 4%; S2 tox: inactive; LDHA inh: -4; mIDH1 inhibitor: 5%

Results for Cc1ccc(-n2cc(S(=O)(=O)c3ccc(C)cc3)[nH]c2=O)cc1 ?
ATXN2 expr inh: -11%; HepG2 viability: 3.2µM*; TGFb inhibitor: inconclusive; S2 tox: inactive; LDHA inh: -7; mIDH1 inhibitor: 6%

Results for O=C(c1cccs1)N1CCN(Cc2ccncc2)CC1 ?
ATXN2 expr inh: 1%; HepG2 viability: 6%; TGFb inhibitor: -1%; S2 tox: inactive; LDHA inh: -33*; mIDH1 inhibitor: 3%

What do the screens show for `N#C/C(=C(/O)CCl)c1nc2ccccc2[nH]1`?
ATXN2 expr inh: inconclusive; HepG2 viability: -31%; TGFb inhibitor: 10µM*; S2 tox: inconclusive; LDHA inh: 0; mIDH1 inhibitor: 7%

How did CCCCCCCCC[n+]1cccc2c3ccccc3ccc21 do in these assays?
ATXN2 expr inh: 2.2µM*; HepG2 viability: 16µM*; TGFb inhibitor: 1.8µM*; S2 tox: inactive; LDHA inh: -1; mIDH1 inhibitor: 9%

What do the screens show for `O=C1Nc2ccc(Br)cc2C12NNc1ccccc1O2` (configuration not stated)?
ATXN2 expr inh: inconclusive; HepG2 viability: -105%; TGFb inhibitor: -10%; S2 tox: 25µM*; LDHA inh: 1; mIDH1 inhibitor: -8%

How did COc1cc2c3c(cccc3c1)C(=O)N(CCN1CCCC1)C2=O do in these assays?
HepG2 viability: 19%; TGFb inhibitor: 14µM*; S2 tox: inactive; LDHA inh: -2; mIDH1 inhibitor: -2%

How did CN(Cc1ccc2c(c1)OCO2)C(=O)c1nn(-c2ccccc2)c(=O)c2ccccc12 do in these assays?
LDHA inh: -35*

Results for O=C(CNC(=O)NCc1ccc(C(F)(F)F)cc1)NCC(F)(F)F ?
LDHA inh: 10

Results for CC(C)c1cnc2c(c1SCC(=O)Nc1cccc(F)c1)c(=O)n(C)c(=O)n2C ?
HepG2 viability: -34%; TGFb inhibitor: inconclusive; LDHA inh: -10; mIDH1 inhibitor: -6%

What do the screens show for `CCn1nc(-c2ccccc2C)nc2c(=O)n(C)c(=O)nc1-2`?
HepG2 viability: 0.63µM*; TGFb inhibitor: 0.89µM*; LDHA inh: 24

What do the screens show for `CN(Cc1ccccc1)CC(O)COc1ccc(CNCc2ccc(Cl)s2)cc1` (configuration not stated)?
ATXN2 expr inh: inconclusive; HepG2 viability: -59%; TGFb inhibitor: 13µM*; S2 tox: inconclusive; LDHA inh: 0; mIDH1 inhibitor: 3%
